# Reference: PMC11062922 (Nature Chemical Biology, 2023)
# Like-named read-outs stand apart in the source and are kept apart here.
# Columns and labels:
# Design in all cases: species or system human, MV4-11 + K-562 + COLO205 + SK-N-BE2 + OVCAR-8
# [1] = system: ATM; details: read-out: apparent Kd, n = 1
# [2] = system: BMPR1B; details: read-out: apparent Kd; compound concentrations:100 nM and 1000 nM (sheet 'Samples'); n = 1
# [3] = system: DDR1; details: read-out: apparent Kd; compound concentrations:100 nM and 1000 nM (sheet 'Samples'); n = 1
# [4] = system: IRAK3; details: read-out: apparent Kd; compound concentrations:100 nM and 1000 nM (sheet 'Samples'); n = 1
# [5] = system: MAPK10; details: read-out: apparent Kd; compound concentrations:100 nM and 1000 nM (sheet 'Samples'); n = 1
# [6] = system: MAPK11; details: read-out: apparent Kd; compound concentrations:100 nM and 1000 nM (sheet 'Samples'); n = 1
# [7] = system: MAPK14; details: read-out: apparent Kd; compound concentrations:100 nM and 1000 nM (sheet 'Samples'); n = 1
# [8] = system: MAPK8; details: read-out: apparent Kd; compound concentrations:100 nM and 1000 nM (sheet 'Samples'); n = 1
# [9] = system: MAPK9; details: read-out: apparent Kd; compound concentrations:100 nM and 1000 nM (sheet 'Samples'); n = 1
# [10] = system: MAPKAPK2; details: read-out: apparent Kd; compound concentrations:100 nM and 1000 nM (sheet 'Samples'); n = 1
# [11] = system: PIK3CD; details: read-out: apparent Kd; compound concentrations:100 nM and 1000 nM (sheet 'Samples'); n = 1
# [12] = system: PRKAG1; details: read-out: apparent Kd; compound concentrations:100 nM and 1000 nM (sheet 'Samples'); n = 1
# [13] = system: PIK3C3; details: read-out: apparent Kd; compound concentrations:100 nM and 1000 nM (sheet 'Samples'); n = 1
# [14] = system: AKT3; details: read-out: apparent Kd, n = 1
# [15] = system: FLT3; details: read-out: apparent Kd; compound concentrations: 100 nM and 1000 nM (sheet 'Samples'), CATDS: 0.41420685455441397; n = 1
# [16] = system: MYLK3; details: read-out: apparent Kd; compound concentrations: 100 nM and 1000 nM (sheet 'Samples'), CATDS: 0.45144948525054202; n = 1
# [17] = system: CDK16; details: read-out: apparent Kd; compound concentrations:100 nM and 1000 nM (sheet 'Samples'); n = 1
# [18] = system: CDK17; details: read-out: apparent Kd; compound concentrations:100 nM and 1000 nM (sheet 'Samples'); n = 1
# [19] = system: CDK2; details: read-out: apparent Kd; compound concentrations:100 nM and 1000 nM (sheet 'Samples'); n = 1
# [20] = system: CLK4; details: read-out: apparent Kd; compound concentrations:100 nM and 1000 nM (sheet 'Samples'); n = 1
# [21] = system: PAK4; details: read-out: apparent Kd; compound concentrations:100 nM and 1000 nM (sheet 'Samples'); n = 1
# [22] = system: STK3; details: read-out: apparent Kd; compound concentrations:100 nM and 1000 nM (sheet 'Samples'); n = 1
# [23] = system: STK4; details: read-out: apparent Kd; compound concentrations:100 nM and 1000 nM (sheet 'Samples'); n = 1
# [24] = system: DCTPP1; details: read-out: apparent Kd; compound concentrations:100 nM and 1000 nM (sheet 'Samples'); n = 1
# [25] = system: NQO1; details: read-out: apparent Kd; compound concentrations:100 nM and 1000 nM (sheet 'Samples'); n = 1
# [26] = system: AP1G1; details: read-out: apparent Kd; compound concentrations:100 nM and 1000 nM (sheet 'Samples'); n = 1
# [27] = system: GSK3A; details: read-out: apparent Kd; compound concentrations: 100 nM and 1000 nM (sheet 'Samples'), CATDS: 0.20080889855539999; n = 1
# [28] = system: GSK3B; details: read-out: apparent Kd; compound concentrations: 100 nM and 1000 nM (sheet 'Samples'), CATDS: 0.19196654372997399; n = 1
# [29] = system: PIK3CA; details: read-out: apparent Kd; compound concentrations: 100 nM and 1000 nM (sheet 'Samples'), CATDS: 0.224567790498646; n = 1
# [30] = compound concentrations:100 nM and 1000 nM (sheet 'Samples')
smiles,measurement,setting,value
CCn1c(=O)c(Oc2ccc(F)cc2F)cc2cnc(NC3CCOCC3)nc21 [RO4367438-000],potency estimated from few doses,[1]; [30],238 nM
same,potency estimated from few doses,[2],867 nM
same,potency estimated from few doses,[3],1510 nM
same,potency estimated from few doses,[4],1240 nM
same,potency estimated from few doses,[5],45.1 nM
same,potency estimated from few doses,[6],89.8 nM
same,potency estimated from few doses,[7],2.49 nM
same,potency estimated from few doses,[8],153 nM
same,potency estimated from few doses,[9],46.5 nM
same,potency estimated from few doses,[10],8.81 nM
same,potency estimated from few doses,[11],13.5 nM
same,potency estimated from few doses,[12],128 nM
Cc1cn2c(=O)cc(N3CCOCC3)nc2n1Cc1cccc(Cl)c1Cl [GSK2334006A],potency estimated from few doses,[1]; [30],280 nM
same,potency estimated from few doses,[13],61.5 nM
CS(=O)(=O)Nc1ccc(N/C=C2\C(=O)Nc3ccccc32)cc1 [GW278681X],potency estimated from few doses,"[14]; compound concentrations: 100 nM and 1000 nM (sheet 'Samples'), CATDS: 0.228798391958558",1780 nM
same,potency estimated from few doses,[15],358 nM
same,potency estimated from few doses,[16],306 nM
COc1cc(F)c(F)cc1C(=O)c1cnc(NC2CCN(S(C)(=O)=O)CC2)nc1N [RO4595655-000],potency estimated from few doses,[1]; [30],157 nM
same,potency estimated from few doses,[17],1510 nM
same,potency estimated from few doses,[18],1840 nM
same,potency estimated from few doses,[19],1210 nM
same,potency estimated from few doses,[20],1430 nM
same,potency estimated from few doses,[21],1340 nM
same,potency estimated from few doses,[22],2300 nM
same,potency estimated from few doses,[23],1690 nM
CC(C)NC(=O)N1CC[C@H](NC2=Nc3cc(F)ccc3N(CC(F)F)c3ccc(Cl)cc32)C1 [NVS-PAK1-1],potency estimated from few doses,[14]; [30],1760 nM
same,potency estimated from few doses,[24],2220 nM
same,potency estimated from few doses,[25],1340 nM
same,potency estimated from few doses,[12],1740 nM
COc1cccc(OC)c1C(=O)Nc1cccc(-c2nn3ccccc3c2-c2ccnc(Nc3cccc(F)c3)n2)c1 [GSK361065A],potency estimated from few doses,[26],895 nM
Cc1c(C2=C(c3cn(C)c4ccccc34)C(=O)NC2=O)c2ccccc2n1C [RO0317777-000],potency estimated from few doses,"[1]; compound concentrations: 100 nM and 1000 nM (sheet 'Samples'), CATDS: 0.73643038354307599",20.1 nM
same,potency estimated from few doses,[27],343 nM
same,potency estimated from few doses,[28],397 nM
same,potency estimated from few doses,[29],247 nM
Cc1cnc(N)c(/C=C/c2cncc(C(=O)NCCc3ccc(Cl)cc3Cl)c2)c1.Cl [GSK190937A],potency estimated from few doses,"[1]; compound concentrations: 100 nM and 1000 nM (sheet 'Samples'), CATDS: 1",186 nM
